An excerpt weighted towards active compounds, which were near 1.2% of everything screened.
RGS8-Gao reg – human RGS8-Galphao interaction regulation; P09471; multiplexed bead flow cytometry, RGS8-Galphao binding; actives lie on both sides; response (percent of control binding), % at 10 µM; 0.34% of 220,000 active; in the data active = response below about 60% or above about 140%; inactive = in between;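 note: Galphao activated as the GDP aluminium fluoride complex binding bead-coupled RGS8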
Target sequence (P09471 whole entry, looked up): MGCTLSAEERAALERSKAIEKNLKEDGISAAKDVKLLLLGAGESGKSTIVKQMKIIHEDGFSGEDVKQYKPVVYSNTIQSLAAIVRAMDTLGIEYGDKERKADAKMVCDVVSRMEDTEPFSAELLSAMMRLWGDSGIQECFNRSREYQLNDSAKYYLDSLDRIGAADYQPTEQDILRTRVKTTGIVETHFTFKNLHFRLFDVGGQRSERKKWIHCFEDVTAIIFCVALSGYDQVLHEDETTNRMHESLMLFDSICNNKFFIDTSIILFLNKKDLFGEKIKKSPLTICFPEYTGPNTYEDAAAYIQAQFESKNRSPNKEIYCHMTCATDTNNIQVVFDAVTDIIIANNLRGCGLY
RGS4-Gao reg – human RGS4-Galphao interaction regulation; binding response (% of control), % at 10 µM; Multiplexed bead flow cytometry, RGS4-Galphao binding; actives lie on both sides; P09471; AID 1415; 0.33% of 220,000 active; in the data active = binding response below about 49% or above about 150%; inactive = in between;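 note: fluorescent Galphao activated with aluminum fluoride binding bead-coupled RGS4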
Avidin bead fluor – compound fluoresces at 488/530 nm on avidin beads. compound fluorescence 488/530 nm, flow cytometry; hits give high values. fluorescence (KMESF) at 10 µM. 0.38% of 220,000 active; in the data active = fluorescence above about 47
GSH bead fluor – GSH bead compound fluorescence profile. GSH beads flow cytometry, compound fluorescence 488/530 nm; hits give high values. 0.25% of 190,000 active. AID 1776. fluorescence (KMESF) at 10 µM; in the data active = fluorescence above about 89;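 note: glutathione beads carrying GST-tagged Bcl family fusion proteins plus one bare bead set; values are compound well signal with DMSO vehicle wells as background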
RGS16-Gao – RGS16-Galphao interaction regulator (human) | binding response (% of control), % at 10 µM | bead-based flow cytometry RGS16-Galphao binding, fluorescence; actives lie on both sides | 0.38% of 220,000 active | AID 1441 | O15492+P09471; call rule not given here;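 note: Galphao activated by GDP with aluminum fluoride before binding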
Target sequence (O15492 whole entry, looked up): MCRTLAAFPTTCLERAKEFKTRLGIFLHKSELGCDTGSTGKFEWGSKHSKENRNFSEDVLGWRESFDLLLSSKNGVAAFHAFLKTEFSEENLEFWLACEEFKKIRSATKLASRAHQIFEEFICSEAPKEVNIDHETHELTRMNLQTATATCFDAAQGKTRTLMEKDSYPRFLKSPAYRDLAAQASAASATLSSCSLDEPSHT
Target sequence (P09471 whole entry, looked up): as the sequence (P09471 whole entry, looked up) above
RGS7-Gao reg – regulators of human RGS7-Galphao interaction. Multiplexed bead flow cytometry, RGS7-Galphao binding; actives lie on both sides. P09471. 0.35% of 220,000 active. binding response (% of control), % at 10 µM; in the data active = binding response below about 49% or above about 150%; inconclusive = no clear call, values can overlap the other calls; inactive = in between;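 note: fluorescent Galphao held in activated GDP-AlF4 state binding bead-coupled RGS7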
The depositor's hits bear a star; ? = inconclusive; / = no result given.

SMILES | RGS8-Gao reg | RGS4-Gao reg | Avidin bead fluor | GSH bead fluor | RGS16-Gao | RGS7-Gao reg
CC(=O)Nc1cccc(OCC(=O)NS(=O)(=O)c2ccc(Cl)cc2)c1 | 100.0 | 104.1 | 28 | 99* | 106.5 | 103.8
CCOC(=O)C1=C(C)NC2=C(C(=O)CC(C)(C)C2)C1c1coc2ccccc2c1=O (stereo not drawn) | 103.5 | 106.6 | 60* | 19 | 122.0 | 106.4
CCOc1cc(CNn2cnnc2SCC(=O)NC(C)(C)C)ccc1OCC(=O)NC(C)(C)C | 103.0 | 103.4 | 10 | 19 | 101.7 | 100.8
O=C(NCCCn1ccnc1)c1cc(S(=O)(=O)N2CCOCC2)c(Cl)cc1Cl | 97.1 | 100.4 | 8 | 249* | 102.4 | 102.0
CCc1nc(NCCO)c(C#N)c2c1CSC(C)(C)C2 | 96.6 | 109.7 | 16 | / | 102.5 | ?
O=C(NC(=O)N1CCN(c2ccc([N+](=O)[O-])cn2)CC1)c1c(Cl)cccc1Cl | 117.3 | 138.6 | 49* | / | 132.8 | ?
CCOC(=O)Cc1csc(NC(=O)NC2(C(F)(F)F)Oc3ccc(Cl)cc3O2)n1 (stereo not drawn) | 97.0 | 95.2 | 6 | 251* | 93.3 | 93.6
CSc1sc(C(=O)N2CCCCC2)c(-c2cccs2)c1C#N | 102.1 | 101.4 | 6 | / | 101.0 | ?
O=C(CCCn1nnc2ccccc2c1=O)N[C@H](C(=O)O)c1ccccc1 | 97.6 | 117.4 | 49* | / | 97.2 | ?
CCOCC(=O)Nc1c(C)n(C)n(-c2ccccc2)c1=O | 102.1 | 105.5 | 14 | 31 | 106.8 | 106.3
CCCCOc1ccc(C2CC(=O)NC2=O)cc1 (stereo not drawn) | 101.1 | 107.0 | 79* | 23 | 103.7 | 130.6
Cc1cccc(N(CC(=O)N/N=C/c2cc([N+](=O)[O-])ccc2Cl)S(C)(=O)=O)c1C | 99.8 | 102.5 | 49* | 8 | 99.7 | 105.1
Cc1ccc(OCC(=O)O/N=C(\N)Cc2ccc(Cl)cc2)cc1 | 101.5 | 98.7 | 27 | 24 | 98.2 | 96.2
CC(C)CNc1cc(Cl)c(S(=O)(=O)NCC(C)C)cc1C(=O)O | 100.3 | 108.9 | 85* | 30 | 106.2 | 134.7
N#CCCN1CCCc2cc(N=Nc3ccc(C(F)(F)F)cc3)ccc21 | 101.5 | 101.4 | 7 | / | 102.2 | ?
O=C(C1CCN(S(=O)(=O)c2cccc3cccnc23)CC1)N1CCN(C2CCCCC2)CC1 | 102.3 | 102.3 | 27 | 14 | 102.4 | 105.4
CC1CCCN(C(=O)C2CCN(CCCc3ccccc3)CC2)C1 (stereo not drawn) | 96.6 | 90.7 | 35 | 24 | 95.0 | 97.9
O=C(CSc1nnc(CNC(=O)c2ccco2)o1)Nc1ccccc1 | 105.0 | 104.6 | 59* | 12 | 112.0 | 119.6
Cc1ccc(C(=O)c2no[n+]([O-])c2C(=O)c2ccc(C)cc2)cc1 | 100.1 | 98.9 | 9 | 20 | 110.8 | 93.7
Cc1nnc(SCc2nnc(-c3ccccc3Br)o2)s1 | 100.2 | 103.2 | 6 | 10 | 101.8 | 99.9
CN(C)c1ccc(/C=C2\SC(=S)N(Nc3ncc(C(F)(F)F)cc3Cl)C2=O)cc1 | 104.3 | 118.5 | 56* | 45 | 122.9 | 118.9
Nc1nc(-c2ccc(F)cc2)cc(C(F)(F)F)n1 | 100.7 | 102.3 | 10 | 11 | 101.9 | 99.3
CCCn1cc(S(=O)(=O)CC(=O)Nc2ccc(OC)cc2OC)c2ccccc21 | 95.2 | 83.5 | 5 | 130* | 92.7 | 91.5
CCOc1ccccc1OCCCC(=O)N1CCN(S(=O)(=O)c2cccc(F)c2)CC1 | 94.6 | 87.5 | 8 | 8 | 91.0 | 99.9
CC(=O)Nc1ccc(NC(=O)COc2cccc3c2OC(C)(C)C3)cc1 | 99.0 | 99.0 | 58* | 7 | 97.1 | 110.9
SMILES | RGS8-Gao reg | RGS4-Gao reg | Avidin bead fluor | GSH bead fluor | RGS16-Gao | RGS7-Gao reg
O=C(c1cccc2nc3ccccc3nc12)N1CCOCC1 | 103.3 | 102.2 | 8 | / | 104.1 | ?
OC(CNCc1ccco1)COc1ccccc1 (stereo not drawn) | 98.9 | 96.6 | 6 | 45 | 95.0 | 99.2
COc1ccc(CNC(=O)CN(CC2CCCO2)C(=O)CNS(=O)(=O)c2ccc(C)cc2)cc1 (stereo not drawn) | 99.2 | 94.7 | 15 | 13 | 103.0 | 99.3
O=C(NCCSCc1ccc(Cl)cc1)c1cccs1 | 99.7 | 97.8 | 3 | / | 97.2 | ?
CCc1ccc2c(c1)c1nc(C)sc1n2CC(=O)OC | 101.6 | 103.7 | 51* | 26 | 105.1 | 102.3
CCCC(C(=O)NC(C)(C)C)N(C(=O)c1snc(C(N)=O)c1N)c1ccc2c(c1)OCCO2 (stereo not drawn) | 101.5 | 116.3 | 47* | 11 | 108.5 | 136.5
COc1cc2[nH]c(=O)n(CCC(=O)NC3CCCC3)c(=O)c2cc1OC | 102.5 | 106.7 | 68* | 23 | 102.7 | 119.9
CC(C)CNC(=O)COC(=O)c1cc(Cl)cc(Cl)c1N | 95.4 | 93.3 | 7 | 265* | 99.0 | 94.5
O=C(Nc1nc2c(s1)CCCC2=O)c1cnccn1 | 101.5 | 98.9 | 8 | 269* | 100.7 | 95.6
COC(=O)c1ccc(-c2ccc(C(=O)N3CCCN(C)CC3)cc2)cc1 | 100.7 | 103.5 | 6 | 256* | 109.4 | 103.0
COc1ccc(NC(=O)CSc2nnc(CNC(=O)c3ccco3)o2)cc1 | 105.3 | 105.0 | 25 | 11 | 110.9 | 107.6
c1csc(CSc2nc3ccccc3s2)c1 | 99.8 | 98.7 | 7 | 276* | 102.5 | 99.9
C=CCOc1cccc(NC(=O)c2ccccc2SC)c1 | 104.1 | 104.4 | 22 | 11 | 115.0 | 102.0
O=C(CCC(=O)NNC(=O)COc1ccccc1)NCc1ccccc1 | 99.3 | 96.3 | 29 | 8 | 101.2 | 95.2
COC(=O)C1=C(C)OC(N)=C(C#N)C1c1cc2cccc(C)c2nc1Cl (stereo not drawn) | 104.7 | 100.5 | 12 | 22 | 105.4 | 98.3
Cc1cc(Br)c(NC(=O)c2c(-c3c(Cl)cccc3Cl)noc2C)c(Br)c1 | 130.7 | 139.2 | 5 | / | 144.1 | ?
COc1ccc(N2CCN(Cc3oc(CO)cc(=O)c3O)CC2)cc1 | 92.8 | 87.0 | 8 | 250* | 89.1 | 86.0
Cc1nn(C)cc1/C=N/NC(=O)Cn1nnc(N)n1 | 96.9 | 98.1 | 8 | / | 98.2 | ?
O=C(COC(=O)c1ccccc1Oc1ccccc1)NC1CCS(=O)(=O)C1 (stereo not drawn) | 101.2 | 102.5 | 48* | 13 | 101.2 | 109.6
COc1ccc(Cl)cc1S(=O)(=O)n1cnc2ccccc21 | 102.5 | 99.2 | 62* | 15 | 106.1 | 139.0
Cc1ccc(-c2nc3cccnc3s2)cc1NS(C)(=O)=O | 2.3* | -22.3* | -2 | 18 | -19.1* | -31.0*
CC1CC(C)(C)NC(=S)N1CCC(=O)N1CCc2ccccc2C1 (stereo not drawn) | 101.8 | 101.9 | 9 | 17 | 104.5 | ?
COc1ccc(C(=O)N/N=C/c2ccc(OC)c(CN3CCc4cc(OC)c(OC)cc4C3C)c2)cc1 (stereo not drawn) | 96.7 | 98.0 | 6 | 10 | 103.0 | 108.3
Cc1cc(C(=O)Nc2ccccc2N2CCCCC2)no1 | 100.1 | 96.4 | 6 | / | 100.3 | ?

Screening data (PubChem BioAssay)
